Assay results: PubChem BioAssay (Tox21)
Results filed as inconclusive are left out. The source made the active and inactive calls. Unless noted, the call rests on the fitted dose curve; in most records, active means well fitted curve in the direction sought with a large enough effect in the repeat runs; inconclusive means weak or mixed curves; inactive means no such curve, though single readings can be large; an effect the other way counts as inactive or inconclusive.

How the values were obtained:
[1] = molecular target: Thyrotropin receptor (Homo sapiens) (UniProt P16473); assay: qHTS assay to identify small molecule antagonists of the thyroid stimulating hormone receptor (TSHR) signaling pathway (AID 1259385; calls by dose curve; further: nearly all actives have a fitted effect of over 20% in size)
How it was run: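 TSHR-HEK293 cells were plated and held 18 h at 37C/5% CO2, then given compound plus Ro20-1724 and stimulated with TSH at 1.5 ng/mL final. After 30 min at room temperature, cAMP was detected with cAMP-d2/anti-cAMP-cryptate (1 h) by fluorescence.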

[2] = qHTS assay to identify small molecule agonists of the estrogen receptor alpha (ER-alpha) signaling pathway in the presence of an antagonist - cell viability counter screen (AID 1259386);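 further: series mostly up to about 92 µM; cells exposed to compounds for 22 h at 37 °C before the viability read; nearly all actives have a fitted effect of over 30% in size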
How it was run: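 Read-out: CellTiter-Fluor fluorescence after 1hr reagent incubation, measured in the same wells as the luciferase readout. VM7Luc4E2 cells were exposed to 15 compound concentrations with 10.0nM ICI-182,780 for 22hr at 37C.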

[3] = molecular target: Progesterone receptor (Homo sapiens) (UniProt P06401); assay: qHTS assay to identify small molecule agonists of the progesterone receptor (PR) signaling pathway (AID 1346784; calls by dose curve; further: nearly all actives have a fitted effect of over 30% in size)
How it was run: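 The screen uses PR-UAS-bla HEK 293T cells in charcoal-stripped serum (2%). Compounds are applied for 16 hr at 37C after a 6 hr pre-incubation, and reporter activity is detected with a FRET beta-lactamase substrate after 2 hr at room temperature.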

[4] = molecular target: Progesterone receptor (Homo sapiens) (UniProt P06401); assay: qHTS assay to identify small molecule antagonists of the progesterone receptor (PR) signaling pathway (AID 1346795; active means well fitted inhibition curve with a large enough effect in the signal ratio in the repeat runs, not every such curve was filed as active; the % refers to the signal ratio)
How it was run: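 After 6 hr plating at 37C in 2% stripped-serum medium, PR-UAS-bla HEK293T cells got compounds, then 1 nM R5020. Sixteen hours later, LiveBLAzer substrate was applied for 2 hr at room temperature and fluorescence was recorded.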

[5] = qHTS assay to identify small molecule agonists of the progesterone receptor (PR) signaling pathway - cell viability counter screen (AID 1346799; calls by dose curve; further: nearly all actives have a fitted effect of over 45% in size)
How it was run: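 Viability was scored by ATP luminescence (CellTiter-Glo, 30 min, room temperature) in the same wells used for the reporter readout, after 16 hr compound exposure of PR-UAS-bla HEK293T cells.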

[6] = qHTS assay to identify small molecule antagonists of the TGF-beta/Smad signaling pathway - cell viability counter screen (AID 1346824); further: nearly all actives have a fitted effect of over 50% in size
How it was run: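 SBE-bla HEK 293T cells were plated overnight at 37 C, then given compounds in DMSO plus TGF-beta1 (added as 0.25 ng/mL solution) for 5 hr. After the bla read, CellTiter-Glo was added to the same wells and luminescence read after 30 min at room temperature.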

[7] = qHTS assay to identify small molecule agonists of the TGF-beta/Smad signaling pathway - cell viability counter screen (AID 1346829); further: top concentration of the series differs between compounds; nearly all actives have a fitted effect of over 45% in size
How it was run: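 Compound-treated SBE-bla HEK 293T cells (5 hr, 37 C) were assessed for viability with CellTiter-Glo in parallel with the reporter read.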

[8] = molecular target: Thyrotropin-releasing hormone receptor (Homo sapiens) (UniProt P34981); assay: qHTS assay to identify small molecule antagonists of the thyrotropin-releasing hormone receptor (TRHR) signaling pathway (AID 1346877; active means well fitted inhibition curve with a large enough effect in the repeat runs, not every such curve was filed as active; further: series mostly up to about 51 µM)
How it was run: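 HEK293/TRHR cells, 18 h, 37 °C; Ca2+ dye 2 h; cpd 5 min RT; TRH 1 nM final; fluorescence read 3 min, 1 s intervals; 15 concs, triplicate.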

[9] = molecular target: Thyrotropin-releasing hormone receptor (Homo sapiens) (UniProt P34981); assay: qHTS assay to identify small molecule agonists of the thyrotropin-releasing hormone receptor (TRHR) signaling pathway (AID 1346891; calls by dose curve;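 further: HEK293 cells expressing TRHR with calcium dye readout; series mostly up to about 58 µM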)
How it was run: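 Kinetic fluorescence (3 min, 1 s intervals) reported intracellular calcium after compound transfer onto TRHR-Hek293 cells pre-loaded with dye for 2 h at 37 °C.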

[10] = Human pregnane X receptor (PXR) small molecule agonists, qHTS cell viability counter screen (AID 1346977); further: nearly all actives have a fitted effect of over 50% in size
How it was run: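 HepG2 cells stably carrying the PXR-Luc reporter are cultured with 5% charcoal-stripped FBS and treated with compounds for 24hr. CellTiter-Fluor is added at 23hr and fluorescence is read after 1hr.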

[11] = Caspase-3/7 induction in HepG2 cells by small molecules, qHTS assay (AID 1346978); further: nearly all actives have a fitted effect of over 15% in size
How it was run: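 Wild-type HepG2 cells (2,000/well) were settled 5 h at 37 C, 5% CO2, then exposed to compounds in DMSO for 17 h. Caspase-3/7 activity was read by luminescence 30 min after adding Caspase-Glo 3/7 reagent at room temperature.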

[12] = Caspase-3/7 induction in CHO-K1 cells by small molecules, qHTS cell viability counter screen (AID 1346979); further: nearly all actives have a fitted effect of over 35% in size
How it was run: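 Seeding: 1,500 CHO-K1 cells/well. Rest: 5hr, 37C. Treatment: compounds in DMSO, 16hr. Read: CellTiter-Fluor, 1hr, fluorescence.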

[13] = Caspase-3/7 induction in HepG2 cells by small molecules, qHTS cell viability counter screen (AID 1346981); further: series mostly up to about 92 µM; nearly all actives have a fitted effect of over 30% in size
How it was run: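 Fluorescence read-out of live-cell protease activity (CellTiter-Fluor) after 1 hr with reagent. This was measured in the same wells as the caspase-3/7 luminescence, on HepG2 cells exposed to DMSO-dissolved compounds for 16 hr at 37 C.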

[14] = molecular target: Nuclear receptor subfamily 1 group I member 2 (Homo sapiens) (UniProt O75469); assay: Human pregnane X receptor (PXR) small molecule agonists, qHTS assay (AID 1346982); further: nearly all actives have a fitted effect of over 35% in size
How it was run: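 HepG2 PXR-Luc reporter line, 5% charcoal-stripped FBS; 5 hr pre-incubation, compound (DMSO) 24 hr at 37 C/5% CO2; ONE-Glo 30 min RT; luminescence read-out.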

[15] = qHTS assay to identify small molecule agonists of the TGF-beta/Smad signaling pathway (AID 1346859; active means well fitted activation curve with a large enough effect in the signal ratio in the repeat runs, not every such curve was filed as active; the % refers to the signal ratio; further: series mostly up to about 77 µM)
How it was run: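 Dual-wavelength fluorescence (460/530 nm emission) quantified beta-lactamase expression under the Smad binding element in HEK 293T cells following 5 hr compound treatment at 37 C.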

[16] = Caspase-3/7 induction in CHO-K1 cells by small molecules, qHTS assay (AID 1346980); further: nearly all actives have a fitted effect of over 15% in size
How it was run: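 Wild-type cells were seeded at 1,500 per well and settled 5 hr at 37 C, 5% CO2, then exposed to DMSO-dissolved compounds for 17 hr. Caspase-Glo 3/7 reagent was added, and luminescence was read after 30min at room temperature.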

[17] = qHTS assay to identify small molecule antagonists of the progesterone receptor (PR) signaling pathway - cell viability counter screen (AID 1346798); further: series mostly up to about 92 µM; nearly all actives have a fitted effect of over 50% in size
How it was run: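 Viability was determined by ATP-based luminescence (CellTiter-Glo) in PR-UAS-bla HEK293T cells cultured in 2% charcoal-stripped serum and incubated 16 hr with compounds under R5020 stimulation.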

[18] = molecular target: Nuclear receptor subfamily 1 group I member 2 (Rattus norvegicus) (UniProt Q9R1A7); assay: Rat pregnane X receptor (rPXR) activation by small molecules, qHTS assay (AID 1346983); details: rPXR luciferase reporter cells, One-Glo luminescence, 24 h; active compounds read high; further: nearly all actives have a fitted effect of over 20% in size
How it was run: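 Cell-based rPXR luciferase reporter assay, 2,000 cells per well, rested 5hr at 37 C before compound addition in DMSO, then 24 hr at 37 C. One-Glo reagent was added and luminescence read after 30 min at room temperature.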

[19] = molecular target: Nuclear receptor subfamily 1 group I member 2 (Homo sapiens) (UniProt O75469); assay: CYP3A4 induction through human pregnane X receptor (PXR) by small molecules, qHTS assay (AID 1346984); further: nearly all actives have a fitted effect of over 40% in size
How it was run: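 HepG2-derived DPX-2 line carrying PXR plus a CYP3A4-promoter luciferase reporter; cells plated 5 hr, compound-exposed 24 hr at 37C. CYP3A4 activity probed with 3uM (final) Luciferin-IPA for 3hr, then luciferase read after One-Glo.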

[20] = molecular target: Nuclear receptor subfamily 1 group I member 2 (Homo sapiens) (UniProt O75469); assay: Human pregnane X receptor (PXR) activation by small molecules, qHTS assay (AID 1346985); further: nearly all actives have a fitted effect of over 40% in size
How it was run: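 DPX-2 cells (HepG2 co-transfected with a PXR response element and a CYP3A4-promoter luciferase construct) were seeded at 2,000 per well, rested 5 hr at 37C, then exposed to DMSO-dissolved compounds for 24 hr. Activation was read as luciferase luminescence.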
On the % scale 0 is the no-effect control and ±100 the full control effect.

Chain of Nuclear receptor subfamily 1 group I member 2 (Homo sapiens) (O75469 whole entry, looked up): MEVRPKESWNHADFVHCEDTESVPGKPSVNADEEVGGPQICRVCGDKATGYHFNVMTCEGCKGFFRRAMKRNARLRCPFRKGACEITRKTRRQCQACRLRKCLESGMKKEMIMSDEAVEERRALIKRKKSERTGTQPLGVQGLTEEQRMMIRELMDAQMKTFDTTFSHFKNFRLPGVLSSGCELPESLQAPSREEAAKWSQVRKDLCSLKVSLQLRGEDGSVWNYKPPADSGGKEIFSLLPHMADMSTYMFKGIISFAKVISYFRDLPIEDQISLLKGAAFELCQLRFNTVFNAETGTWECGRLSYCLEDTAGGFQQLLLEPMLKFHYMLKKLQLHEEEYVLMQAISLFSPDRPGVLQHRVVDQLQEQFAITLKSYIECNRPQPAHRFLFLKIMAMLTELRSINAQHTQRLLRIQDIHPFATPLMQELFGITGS
Chain of Thyrotropin-releasing hormone receptor (Homo sapiens) (P34981 whole entry, looked up): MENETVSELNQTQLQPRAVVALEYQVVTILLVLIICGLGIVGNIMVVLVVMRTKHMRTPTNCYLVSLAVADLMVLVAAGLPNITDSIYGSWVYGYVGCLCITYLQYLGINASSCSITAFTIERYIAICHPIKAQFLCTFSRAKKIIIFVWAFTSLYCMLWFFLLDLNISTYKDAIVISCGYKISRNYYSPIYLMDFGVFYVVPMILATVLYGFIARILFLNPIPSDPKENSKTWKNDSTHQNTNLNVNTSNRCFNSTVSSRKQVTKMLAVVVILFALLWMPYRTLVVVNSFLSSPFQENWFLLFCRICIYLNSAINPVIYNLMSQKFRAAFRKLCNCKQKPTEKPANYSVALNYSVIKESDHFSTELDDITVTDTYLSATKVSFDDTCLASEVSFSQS
Chain of Progesterone receptor (Homo sapiens) (P06401 whole entry, looked up): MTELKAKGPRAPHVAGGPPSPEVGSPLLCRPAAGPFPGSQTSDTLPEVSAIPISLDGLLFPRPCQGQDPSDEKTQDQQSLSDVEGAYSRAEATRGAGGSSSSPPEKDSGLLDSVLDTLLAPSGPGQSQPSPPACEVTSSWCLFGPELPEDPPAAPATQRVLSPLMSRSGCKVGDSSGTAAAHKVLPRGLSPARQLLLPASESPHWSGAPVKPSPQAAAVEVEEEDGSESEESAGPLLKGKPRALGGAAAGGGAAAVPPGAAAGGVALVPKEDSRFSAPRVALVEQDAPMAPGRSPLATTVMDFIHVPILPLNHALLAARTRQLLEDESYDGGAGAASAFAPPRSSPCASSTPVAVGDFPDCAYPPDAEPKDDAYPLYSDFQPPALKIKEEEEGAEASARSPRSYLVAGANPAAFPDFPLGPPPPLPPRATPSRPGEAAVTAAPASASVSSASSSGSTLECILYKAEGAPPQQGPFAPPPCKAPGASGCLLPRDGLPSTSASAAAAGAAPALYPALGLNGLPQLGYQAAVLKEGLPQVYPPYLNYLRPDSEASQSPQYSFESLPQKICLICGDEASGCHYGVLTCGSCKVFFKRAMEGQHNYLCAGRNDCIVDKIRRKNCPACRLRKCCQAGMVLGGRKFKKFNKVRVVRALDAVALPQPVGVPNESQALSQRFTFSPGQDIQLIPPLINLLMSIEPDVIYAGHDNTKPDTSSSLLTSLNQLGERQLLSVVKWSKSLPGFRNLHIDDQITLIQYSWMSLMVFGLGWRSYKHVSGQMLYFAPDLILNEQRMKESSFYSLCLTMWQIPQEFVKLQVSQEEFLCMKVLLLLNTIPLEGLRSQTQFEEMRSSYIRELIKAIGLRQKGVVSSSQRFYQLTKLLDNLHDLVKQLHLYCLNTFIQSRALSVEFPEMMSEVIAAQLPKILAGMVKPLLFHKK
Chain of Nuclear receptor subfamily 1 group I member 2 (Rattus norvegicus) (Q9R1A7 whole entry, looked up): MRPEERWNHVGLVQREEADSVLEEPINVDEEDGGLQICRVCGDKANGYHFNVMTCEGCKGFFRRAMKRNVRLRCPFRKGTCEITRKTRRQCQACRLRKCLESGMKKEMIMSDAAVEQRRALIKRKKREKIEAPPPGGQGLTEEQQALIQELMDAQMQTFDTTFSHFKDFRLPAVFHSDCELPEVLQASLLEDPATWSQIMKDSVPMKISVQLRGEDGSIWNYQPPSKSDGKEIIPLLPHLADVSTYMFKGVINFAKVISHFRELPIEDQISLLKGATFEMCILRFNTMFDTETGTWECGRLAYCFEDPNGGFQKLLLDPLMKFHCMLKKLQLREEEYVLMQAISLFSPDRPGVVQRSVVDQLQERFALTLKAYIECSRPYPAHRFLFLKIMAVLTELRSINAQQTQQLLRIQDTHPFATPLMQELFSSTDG
Chain of Thyrotropin receptor (Homo sapiens) (P16473 whole entry, looked up): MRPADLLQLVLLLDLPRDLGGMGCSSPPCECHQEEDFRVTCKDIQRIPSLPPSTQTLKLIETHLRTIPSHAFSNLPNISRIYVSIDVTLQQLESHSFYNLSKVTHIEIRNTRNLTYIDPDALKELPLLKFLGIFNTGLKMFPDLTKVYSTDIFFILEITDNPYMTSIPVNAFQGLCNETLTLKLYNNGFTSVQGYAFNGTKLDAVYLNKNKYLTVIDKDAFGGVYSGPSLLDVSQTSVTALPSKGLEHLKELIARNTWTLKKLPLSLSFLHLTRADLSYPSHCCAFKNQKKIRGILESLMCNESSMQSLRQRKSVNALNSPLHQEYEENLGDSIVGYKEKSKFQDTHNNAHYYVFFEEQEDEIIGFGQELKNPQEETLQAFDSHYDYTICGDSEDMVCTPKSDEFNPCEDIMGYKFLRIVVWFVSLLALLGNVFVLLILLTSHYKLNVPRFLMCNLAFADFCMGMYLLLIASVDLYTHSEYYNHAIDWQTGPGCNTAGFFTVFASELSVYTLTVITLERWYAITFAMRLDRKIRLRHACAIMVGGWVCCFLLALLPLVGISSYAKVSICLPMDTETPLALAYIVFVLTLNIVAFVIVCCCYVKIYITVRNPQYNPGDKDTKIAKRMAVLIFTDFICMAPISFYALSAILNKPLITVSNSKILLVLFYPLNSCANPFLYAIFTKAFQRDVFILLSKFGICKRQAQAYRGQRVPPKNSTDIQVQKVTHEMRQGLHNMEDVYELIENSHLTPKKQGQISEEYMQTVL

COc1ccc2c(c1)c(CC(=O)OCC(=O)O)c(C)n2C(=O)c1ccc(Cl)cc1
inactive: Potency [1] | Potency [2] | Potency [3] | Potency [4] | Potency [5] | Potency [6] | outcome [7] | outcome [8] | outcome [9] | Potency [10] | Potency [11] | Potency [12] | Potency [13] | Potency [14]

CCc1cccc2c(CCO)c[nH]c12
inactive: Potency [1] | Potency [2] | Potency [3] | Potency [4] | Potency [5] | Potency [6] | outcome [7] | outcome [15] | outcome [8] | outcome [9] | Potency [10] | Potency [11] | Potency [12] | outcome [16] | Potency [13] | Potency [14]

Nc1ccccc1S(=O)(=O)O
inactive: Potency [1] | Potency [2] | Potency [3] | Potency [4] | Potency [5] | Potency [6] | outcome [7] | outcome [15] | Potency [10] | Potency [11] | Potency [12] | outcome [16] | Potency [13] | Potency [14]

C=COCC1CCC(CO)CC1 (stereo not drawn)
inactive: Potency [1] | Potency [2] | Potency [3] | Potency [4] | Potency [5] | outcome [7] | outcome [15] | outcome [8] | outcome [9] | Potency [10] | Potency [11] | Potency [12] | outcome [16] | Potency [13] | Potency [14]

OC1CCCCC1c1ccccc1 (stereo not drawn)
inactive: Potency [1] | Potency [2] | Potency [3] | Potency [4] | Potency [5] | Potency [6] | outcome [15] | outcome [9] | Potency [10] | Potency [11] | Potency [12] | outcome [16] | Potency [13] | Potency [14]

CCO/C([O-])=N/c1c[n+](N2CCOCC2)no1
inactive: Potency [1] | Potency [2] | Potency [3] | Potency [4] | Potency [17] | Potency [5] | Potency [6] | outcome [15] | outcome [8] | outcome [9] | Potency [10] | Potency [11] | Potency [12] | outcome [16] | Potency [13] | Potency [14] | max activation [18] 0.703% | Potency [19] | Potency [20]

CC(NC(CCc1ccccc1)C(=O)O)C(=O)N1C(=O)N(C)CC1C(=O)O (stereo not drawn)
inactive: Potency [1] | Potency [2] | Potency [3] | Potency [4] | Potency [17] | Potency [5] | Potency [6] | outcome [15] | outcome [8] | outcome [9] | Potency [10] | Potency [11] | Potency [12] | Potency [13] | Potency [14]

O=C1CCCN1C1CCCCC1
inactive: Potency [1] | Potency [2] | Potency [3] | Potency [4] | Potency [17] | Potency [5] | Potency [6] | outcome [15] | outcome [8] | outcome [9] | Potency [10] | Potency [11] | Potency [12] | outcome [16] | Potency [13] | Potency [14]

OC[C@]1(O)OC[C@@H](O)[C@H](O)[C@@H]1O
inactive: Potency [1] | Potency [2] | Potency [3] | Potency [4] | Potency [17] | Potency [5] | Potency [6] | outcome [15] | outcome [8] | outcome [9] | Potency [10] | Potency [11] | Potency [12] | outcome [16] | Potency [13] | Potency [14]

O=c1cc(CO)occ1O
inactive: Potency [1] | Potency [2] | Potency [3] | Potency [4] | Potency [17] | Potency [5] | Potency [6] | outcome [15] | outcome [8] | outcome [9] | Potency [10] | Potency [11] | Potency [12] | outcome [16] | Potency [13] | Potency [14]

CCOC(=O)Nc1ccc(NCc2ccc(F)cc2)nc1N
inactive: Potency [1] | Potency [2] | Potency [3] | Potency [4] | Potency [17] | Potency [5] | outcome [7] | outcome [15] | Potency [10] | Potency [11] | Potency [12] | Potency [13] | Potency [14] | max activation [18] 1.97% | Potency [19]

O=C(O)c1ccccc1OP(=O)(O)O
inactive: Potency [1] | Potency [2] | Potency [3] | Potency [4] | Potency [17] | Potency [6] | outcome [7] | outcome [15] | outcome [8] | outcome [9] | Potency [10] | Potency [11] | Potency [12] | Potency [13] | Potency [14]

CN(C)CCCSc1ccccc1NC(=O)/C=C/c1ccccc1
inactive: Potency [1] | Potency [2] | Potency [3] | Potency [4] | Potency [17] | Potency [6] | outcome [7] | outcome [15] | outcome [8] | outcome [9] | Potency [10] | Potency [11] | Potency [12] | outcome [16] | Potency [13] | max activation [18] 2.69% | Potency [19]

CCCCCCCCCCCCCC=O
inactive: activity change, negative = inhibition [1] -5.31% [at 8.39 µM] | activity change, negative = cytotoxicity [2] 2.15% [at 8.39 µM] | activation [3] -0.302% [at 8.39 µM] | activity change, negative = inhibition [4] 6.1% [at 8.39 µM] | activity change, negative = cytotoxicity [5] 5.7% [at 8.39 µM] | viability change, negative = cytotoxic [6] 6.5% [at 6.97 µM] | activity change, negative = cytotoxicity [7] 12.8% [at 6.97 µM] | activation [15] -2.78% [at 6.97 µM] | activity, negative = inhibition [8] -5.43% [at 4.65 µM] | activation [9] 0.0389% [at 5.23 µM] | activity change, negative = cytotoxicity [10] -1.66% [at 8.39 µM] | caspase activation [11] -1.41% [at 8.39 µM] | activity change, negative = cytotoxicity [12] 0.0836% [at 8.39 µM] | caspase-3/7 activation [16] 1.18% [at 8.39 µM] | activity change, negative = cytotoxicity [13] -0.047% [at 8.39 µM] | activation [14] -0.115% [at 8.39 µM]

CN1CCC(=C2c3ccccc3CC(=O)c3sccc32)CC1
inactive: Potency [1] | Potency [2] | Potency [3] | Potency [4] | Potency [5] | Potency [6] | outcome [7] | outcome [15] | Potency [11] | Potency [12] | Potency [13] | Potency [14]

CCN(Cc1ccncc1)C(=O)C(CO)c1ccccc1 (stereo not drawn)
inactive: Potency [1] | Potency [2] | Potency [3] | Potency [4] | Potency [5] | outcome [7] | outcome [15] | outcome [9] | Potency [10] | Potency [11] | Potency [12] | outcome [16] | Potency [13]
